Reference: ChEMBL document CHEMBL3988442, “University of Dundee, Small-Polar-MMV Screening Library” (2021)
For some of these results: Potency and affinity values are given separately.

Legend:
Set-up in all cases: scale not given: direction of the effect not stated beside the values
[1] = molecular target: Protein translocase subunit SecA (Escherichia coli (strain K12)) (UniProt P10408); experiment: Assay to Identify E. coli SecA ATPase Inhibitors; format: functional; details: 30 µM
[2] = molecular target: T1, Ubiquitin-activating enzyme e1, putative (Leishmania donovani (strain BPK282A1)) (UniProt E9BSI1); experiment: Leishmania donovani Ubiquitin Activating Enzyme (LdE1); format: functional; details: 30 µM
T1 sequence (whole entry): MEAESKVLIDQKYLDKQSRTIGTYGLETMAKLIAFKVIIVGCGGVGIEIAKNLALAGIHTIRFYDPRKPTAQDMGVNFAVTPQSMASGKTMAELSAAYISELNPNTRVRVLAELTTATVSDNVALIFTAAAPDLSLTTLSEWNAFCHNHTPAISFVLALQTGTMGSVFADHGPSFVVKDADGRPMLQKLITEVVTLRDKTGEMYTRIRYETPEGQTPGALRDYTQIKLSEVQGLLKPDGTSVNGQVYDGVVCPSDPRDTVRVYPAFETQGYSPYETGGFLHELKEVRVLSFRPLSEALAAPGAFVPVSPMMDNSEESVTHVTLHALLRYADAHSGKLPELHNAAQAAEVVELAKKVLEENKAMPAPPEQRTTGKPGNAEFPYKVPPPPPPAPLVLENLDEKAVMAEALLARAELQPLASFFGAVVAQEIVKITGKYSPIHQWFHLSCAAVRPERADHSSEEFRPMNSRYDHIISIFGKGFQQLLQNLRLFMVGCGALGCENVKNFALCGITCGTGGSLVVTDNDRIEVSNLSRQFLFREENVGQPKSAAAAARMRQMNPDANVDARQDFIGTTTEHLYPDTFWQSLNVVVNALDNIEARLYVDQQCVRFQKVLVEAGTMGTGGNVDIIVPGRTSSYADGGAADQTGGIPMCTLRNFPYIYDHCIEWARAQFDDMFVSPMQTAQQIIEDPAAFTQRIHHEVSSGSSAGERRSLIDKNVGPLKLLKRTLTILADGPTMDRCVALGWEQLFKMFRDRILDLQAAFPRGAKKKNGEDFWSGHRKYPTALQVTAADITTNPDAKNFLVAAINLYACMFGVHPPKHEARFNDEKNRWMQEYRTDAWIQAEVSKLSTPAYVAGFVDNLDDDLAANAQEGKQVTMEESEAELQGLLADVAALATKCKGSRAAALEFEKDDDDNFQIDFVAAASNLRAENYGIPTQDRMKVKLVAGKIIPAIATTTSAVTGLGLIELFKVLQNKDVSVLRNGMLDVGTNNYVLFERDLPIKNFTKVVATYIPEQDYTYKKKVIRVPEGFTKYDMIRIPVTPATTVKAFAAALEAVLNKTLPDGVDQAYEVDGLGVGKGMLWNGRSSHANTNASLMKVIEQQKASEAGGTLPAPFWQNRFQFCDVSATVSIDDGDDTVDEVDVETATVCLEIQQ

[3] = molecular target: AMP-activated protein kinase, AMPK (Homo sapiens) (UniProt P54646+O43741+P54619+Q9UGJ0+Q9Y478+Q13131+Q9UGI9); experiment: AMP-dependent Kinase enzyme assay. An in vitro enzyme assay that detects ADP turnover that is directly proportional to AMPK activity. This uses naive AMPK that is activated during the assay with MK-8722; format: functional; details: 30 µM
[4] = molecular target: Sialic acid-binding Ig-like lectin 9 (Homo sapiens) (UniProt Q9Y336); experiment: Hs-Siglec9 ALPHAscreen SOP 20170721; details: 10 µM
[5] = system: Trypanosoma cruzi; experiment: Trypanosoma cruzi phosphomannomutase and mannose-1-phosphate guanylyltransferase assay; format: functional; details: 10 µM
[6] = molecular target: T2, Arginase-2, mitochondrial (Homo sapiens) (UniProt P78540); experiment: in vitro enzyme assay to detect the production of urea directly proportional to the activity of Arginase II; format: functional; details: 33.3 µM; further: in the data most compounds retested in dose-response had high values
T2 sequence (whole entry): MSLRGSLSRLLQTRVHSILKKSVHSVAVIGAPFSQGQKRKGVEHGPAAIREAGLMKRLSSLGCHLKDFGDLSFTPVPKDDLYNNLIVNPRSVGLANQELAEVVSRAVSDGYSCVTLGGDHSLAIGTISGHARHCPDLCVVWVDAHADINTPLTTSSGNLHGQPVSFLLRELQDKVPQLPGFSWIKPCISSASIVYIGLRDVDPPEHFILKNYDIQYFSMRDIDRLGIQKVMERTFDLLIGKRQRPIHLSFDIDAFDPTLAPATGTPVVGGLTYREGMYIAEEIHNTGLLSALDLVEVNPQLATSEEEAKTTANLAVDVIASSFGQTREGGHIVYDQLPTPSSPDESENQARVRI

[7] = molecular target: T3, Proteasome subunit beta (Trypanosoma cruzi) (UniProt O96673); experiment: Trypanosoma cruzi proteasome chymotrypsin-like activity (TcProtChymo) assay.; further: in the data most compounds retested in dose-response had high values; format: functional; details: 9.37 µM
T3 sequence (whole entry): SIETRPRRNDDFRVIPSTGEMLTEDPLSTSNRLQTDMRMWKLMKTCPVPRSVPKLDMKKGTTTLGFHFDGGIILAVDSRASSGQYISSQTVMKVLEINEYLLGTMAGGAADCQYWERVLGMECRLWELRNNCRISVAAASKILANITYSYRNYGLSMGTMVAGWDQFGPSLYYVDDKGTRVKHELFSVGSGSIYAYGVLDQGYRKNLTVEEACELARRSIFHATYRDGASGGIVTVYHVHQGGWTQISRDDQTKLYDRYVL

[8] = species on record: Homo sapiens; experiment: To identify inhibition of the IFN signalling (Jak-Stat) pathway via expression of an eGFP reporter gene under the control of an IFN-stimulated response element (ISRE) containing MxA promoter.; format: functional; details: 30 µM
[9] = molecular target: T4, Tyrosyl-tRNA synthetase, putative (Trypanosoma cruzi (strain CL Brener)) (UniProt Q4DSP6); experiment: Trypanosoma cruzi tyrosyl tRNA synthetase (TcYRS) _High Tyrosine SOP; format: functional; details: 30 µM; further: in the data most compounds retested in dose-response had high values
T4 sequence (whole entry): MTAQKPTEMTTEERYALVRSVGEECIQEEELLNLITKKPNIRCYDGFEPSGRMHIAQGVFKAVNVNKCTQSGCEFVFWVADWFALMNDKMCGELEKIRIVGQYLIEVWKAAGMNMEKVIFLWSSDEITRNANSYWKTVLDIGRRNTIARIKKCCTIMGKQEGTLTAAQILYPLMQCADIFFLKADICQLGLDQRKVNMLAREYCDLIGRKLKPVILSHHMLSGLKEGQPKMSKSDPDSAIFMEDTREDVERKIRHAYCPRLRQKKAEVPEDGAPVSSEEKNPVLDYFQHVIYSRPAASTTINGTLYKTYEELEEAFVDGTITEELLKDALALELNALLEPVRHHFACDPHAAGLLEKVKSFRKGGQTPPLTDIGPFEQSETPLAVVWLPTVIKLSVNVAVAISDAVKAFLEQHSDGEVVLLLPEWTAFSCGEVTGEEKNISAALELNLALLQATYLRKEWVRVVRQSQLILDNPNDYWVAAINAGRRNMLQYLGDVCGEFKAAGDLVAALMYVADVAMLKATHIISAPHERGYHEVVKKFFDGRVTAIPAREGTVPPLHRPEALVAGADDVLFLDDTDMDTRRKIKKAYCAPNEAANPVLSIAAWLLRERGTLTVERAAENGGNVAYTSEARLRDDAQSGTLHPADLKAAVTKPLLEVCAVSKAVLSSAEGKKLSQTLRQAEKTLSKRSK

[10] = molecular target: T4, Tyrosyl-tRNA synthetase, putative (Trypanosoma cruzi (strain CL Brener)); experiment: Trypanosoma cruzi tyrosyl tRNA synthetase (TcYRS) SOP; format: functional; details: 30 µM
[11] = molecular target: Chromo domain-containing protein 1 (Saccharomyces cerevisiae (strain ATCC 204508 / S288c) (Baker's yeast)) (UniProt P32657); experiment: ScCHD-1 Enzyme Inhibition Assay; format: functional; details: 30 µM; further: in the data most compounds retested in dose-response had high values
Chromo domain-containing protein 1 (Saccharomyces cerevisiae (strain ATCC 204508 / S288c) (Baker's yeast)), sequence (P32657 whole entry, the tested form may be a part): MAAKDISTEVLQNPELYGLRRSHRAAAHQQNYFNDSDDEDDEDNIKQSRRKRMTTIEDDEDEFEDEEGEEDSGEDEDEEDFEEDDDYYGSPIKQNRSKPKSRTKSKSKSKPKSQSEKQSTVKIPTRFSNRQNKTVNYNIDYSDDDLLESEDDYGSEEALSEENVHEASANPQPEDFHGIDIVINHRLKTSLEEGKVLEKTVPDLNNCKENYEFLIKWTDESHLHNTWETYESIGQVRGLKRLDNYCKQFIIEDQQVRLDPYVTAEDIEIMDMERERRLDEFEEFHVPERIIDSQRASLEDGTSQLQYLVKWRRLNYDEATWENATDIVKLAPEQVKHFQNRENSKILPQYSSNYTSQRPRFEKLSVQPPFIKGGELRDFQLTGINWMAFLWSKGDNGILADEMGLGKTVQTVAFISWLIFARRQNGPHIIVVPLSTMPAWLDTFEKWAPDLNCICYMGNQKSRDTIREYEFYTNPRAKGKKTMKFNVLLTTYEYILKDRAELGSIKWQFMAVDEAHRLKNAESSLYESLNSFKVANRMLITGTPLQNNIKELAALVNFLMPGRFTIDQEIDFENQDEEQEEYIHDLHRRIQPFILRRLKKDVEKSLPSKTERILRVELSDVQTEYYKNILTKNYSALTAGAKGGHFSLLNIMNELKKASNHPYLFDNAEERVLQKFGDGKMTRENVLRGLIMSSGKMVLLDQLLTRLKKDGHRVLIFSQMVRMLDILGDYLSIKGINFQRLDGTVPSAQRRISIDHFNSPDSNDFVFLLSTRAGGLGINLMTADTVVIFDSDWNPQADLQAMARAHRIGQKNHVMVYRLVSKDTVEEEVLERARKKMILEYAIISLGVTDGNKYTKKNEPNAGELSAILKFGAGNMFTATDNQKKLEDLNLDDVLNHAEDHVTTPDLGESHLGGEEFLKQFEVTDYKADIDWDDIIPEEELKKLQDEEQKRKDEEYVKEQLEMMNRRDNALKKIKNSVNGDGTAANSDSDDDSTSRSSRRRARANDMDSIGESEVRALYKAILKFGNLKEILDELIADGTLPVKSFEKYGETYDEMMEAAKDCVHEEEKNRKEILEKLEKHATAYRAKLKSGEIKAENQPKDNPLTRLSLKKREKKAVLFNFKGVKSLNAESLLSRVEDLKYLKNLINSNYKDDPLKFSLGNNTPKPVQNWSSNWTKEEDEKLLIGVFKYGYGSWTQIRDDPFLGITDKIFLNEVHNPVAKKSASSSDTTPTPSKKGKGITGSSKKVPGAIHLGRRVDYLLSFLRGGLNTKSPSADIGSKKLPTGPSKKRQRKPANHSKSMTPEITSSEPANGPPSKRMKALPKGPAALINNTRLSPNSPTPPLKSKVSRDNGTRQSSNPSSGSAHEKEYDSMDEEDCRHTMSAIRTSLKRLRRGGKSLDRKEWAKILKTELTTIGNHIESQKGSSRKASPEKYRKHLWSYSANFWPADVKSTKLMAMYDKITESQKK

Protein translocase subunit SecA (Escherichia coli (strain K12)), sequence (P10408 whole entry): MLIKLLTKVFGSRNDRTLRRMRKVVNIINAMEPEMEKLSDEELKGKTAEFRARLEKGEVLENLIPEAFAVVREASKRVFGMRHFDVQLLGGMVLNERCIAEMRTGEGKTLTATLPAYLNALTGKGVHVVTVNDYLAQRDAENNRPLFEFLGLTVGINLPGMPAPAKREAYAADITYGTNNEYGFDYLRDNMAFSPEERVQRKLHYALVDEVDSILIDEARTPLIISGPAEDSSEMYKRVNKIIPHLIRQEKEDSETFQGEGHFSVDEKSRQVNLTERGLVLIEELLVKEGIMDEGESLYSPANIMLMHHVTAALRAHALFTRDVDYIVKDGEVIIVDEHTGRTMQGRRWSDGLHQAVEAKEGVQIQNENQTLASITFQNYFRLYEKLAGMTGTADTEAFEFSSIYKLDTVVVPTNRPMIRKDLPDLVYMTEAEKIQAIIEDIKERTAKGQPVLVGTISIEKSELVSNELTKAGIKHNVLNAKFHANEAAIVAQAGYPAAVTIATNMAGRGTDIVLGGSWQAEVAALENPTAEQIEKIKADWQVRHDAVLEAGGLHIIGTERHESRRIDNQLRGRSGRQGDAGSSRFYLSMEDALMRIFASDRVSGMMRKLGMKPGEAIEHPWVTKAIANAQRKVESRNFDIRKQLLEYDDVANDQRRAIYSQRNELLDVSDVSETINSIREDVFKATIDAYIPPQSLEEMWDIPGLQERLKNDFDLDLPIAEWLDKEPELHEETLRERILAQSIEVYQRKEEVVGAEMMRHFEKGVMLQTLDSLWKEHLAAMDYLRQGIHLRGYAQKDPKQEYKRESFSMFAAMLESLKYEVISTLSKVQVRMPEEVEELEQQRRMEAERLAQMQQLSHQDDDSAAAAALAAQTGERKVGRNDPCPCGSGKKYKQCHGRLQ
Sialic acid-binding Ig-like lectin 9 (Homo sapiens), sequence (Q9Y336 whole entry): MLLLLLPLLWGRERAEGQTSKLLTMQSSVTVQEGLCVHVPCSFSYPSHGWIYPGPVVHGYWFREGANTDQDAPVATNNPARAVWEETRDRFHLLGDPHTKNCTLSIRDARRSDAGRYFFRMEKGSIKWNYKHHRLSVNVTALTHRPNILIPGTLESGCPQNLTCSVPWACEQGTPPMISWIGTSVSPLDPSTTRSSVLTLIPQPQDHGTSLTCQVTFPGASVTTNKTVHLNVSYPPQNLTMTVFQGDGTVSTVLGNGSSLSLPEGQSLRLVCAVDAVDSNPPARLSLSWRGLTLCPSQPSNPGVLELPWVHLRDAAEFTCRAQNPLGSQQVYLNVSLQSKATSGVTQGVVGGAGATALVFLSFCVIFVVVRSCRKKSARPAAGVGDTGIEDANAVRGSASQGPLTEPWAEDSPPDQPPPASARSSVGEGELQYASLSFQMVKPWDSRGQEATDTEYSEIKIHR

Structure (SMILES): CC(OCC1CC1)C(=O)N1CCCN(Cc2nccn2C)CC1 (stereo unspecified)
- Percent Effect [1]: 0.276%
- Percent Effect [2]: 13.9%
- Percent Effect [3]: -2.47%
- Percent Effect [4]: -3.62%
- Percent Effect [5]: -5.64%
- Percent Effect [6]: 1.07%
- Percent Effect [7]: 19.4%
- Percent Effect [8]: 10.6%
- Percent Effect [9]: 3.12%
- Percent Effect [10]: 7.59%
- Percent Effect [11]: -24.1%

Structure (SMILES): CC(C)c1nc2n(n1)CC(NCc1ccncc1)CC2 (stereo unspecified)
- Percent Effect [1]: -3.2%
- Percent Effect [2]: 5.26%
- Percent Effect [3]: -3.06%
- Percent Effect [4]: -0.0553%
- Percent Effect [5]: 2.63%
- Percent Effect [6]: -5.92%
- Percent Effect [7]: 4.12%
- Percent Effect [8]: 3.22%
- Percent Effect [9]: 2.13%
- Percent Effect [10]: 5.2%
- Percent Effect [11]: -1.54%

Structure (SMILES): CC(=O)c1cc(CC(=O)NCc2ccc(F)cc2)cs1
- Percent Effect [1]: -2.72%
- Percent Effect [2]: 0%
- Percent Effect [3]: 1.92%
- Percent Effect [4]: 3.19%
- Percent Effect [5]: 1.93%
- Percent Effect [6]: -1.43%
- Percent Effect [7]: 1.72%
- Percent Effect [8]: -0.802%
- Percent Effect [9]: 4.76%
- Percent Effect [10]: 9.76%
- Percent Effect [11]: -0.261%

Structure (SMILES): Clc1ccc(CN2CCCC(Cn3cncn3)C2)c2ncccc12 (stereo unspecified)
- Percent Effect [1]: -5.66%
- Percent Effect [2]: -7.79%
- Percent Effect [3]: -0.804%
- Percent Effect [4]: 1.38%
- Percent Effect [5]: 0.688%
- Percent Effect [6]: -1.38%
- Percent Effect [7]: 12%
- Percent Effect [8]: -2.35%
- Percent Effect [9]: 4.3%
- Percent Effect [10]: 3.7%
- Percent Effect [11]: 3.92%

Structure (SMILES): CCOCC(=O)N1C[C@@H](NC(C)=O)[C@H](c2ccc(OC)cc2)C1
- Percent Effect [1]: -0.132%
- Percent Effect [2]: 5.33%
- Percent Effect [3]: -8.83%
- Percent Effect [4]: 9.11%
- Percent Effect [5]: 2.63%
- Percent Effect [6]: 18.8%
- Percent Effect [7]: 15.2%
- Percent Effect [8]: 14.1%
- Percent Effect [9]: 7.1%
- Percent Effect [10]: 18.5%
- Percent Effect [11]: -1.7%

Structure (SMILES): Cc1cnn(C2CCCN(C(=O)c3ccc(N(C)C)nn3)C2)c1 (stereo unspecified)
- Percent Effect [1]: -3.44%
- Percent Effect [2]: 15.6%
- Percent Effect [3]: 1.44%
- Percent Effect [4]: -3.44%
- Percent Effect [5]: -5.62%
- Percent Effect [6]: -2.85%
- Percent Effect [7]: -1.01%
- Percent Effect [8]: 33.7%
- Percent Effect [9]: 4.85%
- Percent Effect [10]: 12.2%
- Percent Effect [11]: -8.48%

Structure (SMILES): Cc1cccc(C(=O)N2CCN(S(C)(=O)=O)[C@@H](C)C2)c1C
- Percent Effect [1]: -5.53%
- Percent Effect [2]: -2.74%
- Percent Effect [3]: 15.2%
- Percent Effect [4]: -4.05%
- Percent Effect [5]: -1.57%
- Percent Effect [6]: -2.27%
- Percent Effect [7]: 0.71%
- Percent Effect [8]: 9.6%
- Percent Effect [9]: 0%
- Percent Effect [10]: 0%
- Percent Effect [11]: 0.913%

Structure (SMILES): Cc1cc(CN2CCN(C(=O)NC(C)c3cccnc3)CC2)on1 (stereo unspecified)
- Percent Effect [1]: -2.66%
- Percent Effect [2]: 13.2%
- Percent Effect [3]: -2.63%
- Percent Effect [4]: 3.25%
- Percent Effect [5]: 8.08%
- Percent Effect [6]: 1.92%
- Percent Effect [7]: 10.7%
- Percent Effect [8]: 2.49%
- Percent Effect [9]: -0.49%
- Percent Effect [10]: 19.5%
- Percent Effect [11]: -6.79%

Structure (SMILES): Cc1cnn(CCNCc2nc(-c3ccccc3Cl)no2)c1
- Percent Effect [1]: -4.16%
- Percent Effect [2]: 10.5%
- Percent Effect [3]: 0.118%
- Percent Effect [4]: -5.56%
- Percent Effect [5]: 9.77%
- Percent Effect [6]: -4.98%
- Percent Effect [7]: 16.5%
- Percent Effect [8]: 12.2%
- Percent Effect [9]: 5.39%
- Percent Effect [10]: 17.1%
- Percent Effect [11]: -13.7%

Structure (SMILES): Cc1nc(C)n(CC2CCCN2CCCc2ccccc2)n1 (stereo unspecified)
- Percent Effect [1]: -1.6%
- Percent Effect [2]: -11%
- Percent Effect [3]: -0.4%
- Percent Effect [4]: 3.43%
- Percent Effect [5]: 1.96%
- Percent Effect [6]: 1.82%
- Percent Effect [7]: 7.1%
- Percent Effect [8]: -8.87%
- Percent Effect [9]: 8.6%
- Percent Effect [10]: 5%
- Percent Effect [11]: -1.02%

Structure (SMILES): c1ccc2cc(OCCN3CCOC(Cn4cncn4)C3)ccc2c1 (stereo unspecified)
- Percent Effect [1]: -4.49%
- Percent Effect [2]: 6.33%
- Percent Effect [3]: -0.381%
- Percent Effect [4]: 14%
- Percent Effect [5]: 2.77%
- Percent Effect [6]: -1.5%
- Percent Effect [7]: 10.3%
- Percent Effect [8]: 5.72%
- Percent Effect [9]: 4.17%
- Percent Effect [10]: 10.1%
- Percent Effect [11]: -6.36%
